# Test results: article PMC5540273 (PLoS ONE, 2017)
# Several values for one entry are separate records, joined by “and”; a condition that tells them apart may be missing. Equal entries are not always repeated. Where two headings read alike, the source gives them in different places.
# Columns and labels:
# CAMKK1 = settings: concentration: 1 μM, replicates: in singlicate; n = 1
# CAMKK2 = settings: concentration: 1 μM, replicates: in singlicate; n = 1
# CASK = settings: concentration: 1 μM, replicates: in singlicate, n = 1
# CDC2L1 = test system: T1, CDC2L1; settings: concentration: 1 μM, replicates: in singlicate, n = 1
# T1 construct: gene CDK11B
# CDC2L2 = settings: concentration: 1 μM, replicates: in singlicate, n = 1
# CDC2L5 = test system: T2, CDC2L5; settings: n = 1
# T2 construct: gene CDK13
# CDK11 = test system: T3, CDK11; settings: concentration: 1 μM, replicates: in singlicate, n = 1
# T3 construct: gene CDK19
# CDK2 = settings: concentration: 1 μM, replicates: in singlicate; n = 1
# CDK3 = settings: concentration: 1 μM, replicates: in singlicate; n = 1
# CDK4-cyclinD1 = settings: n = 1
# [1] = concentration: 1 μM, replicates: in singlicate
# [2] = concentration: 1 μM, replicates: in singlicate, 1 µM
# 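Also: KINOMEscan kinase panel screen.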
SMILES,%Inh (CAMKK1),%Inh (CAMKK2),%Inh (CASK),%Inh (CDC2L1),%Inh (CDC2L2),%Inh (CDC2L5; [1]),%Inh (CDK11),%Inh (CDK2),%Inh (CDK3),%Inh (CDK4-cyclinD1; [1]),%Inh (CDC2L5; 1 µM),%Inh (CDK4-cyclinD1; 1 µM),%Inh (CASK; 1 µM),%Inh (CDC2L1; 1 µM),%Inh (CDC2L2; 1 µM),%Inh (CDC2L5; [2]),%Inh (CDK11; 1 µM),%Inh (CDK4-cyclinD1; [2])
[2H]C([2H])(c1cccc(C(F)(F)F)c1C)n1ccn2c(=O)nc(N3CCOCC3)cc12 [GSK2336394],0%,0%,8%,0%,17%,0%,5%,0%,1%,0%,–,–,–,–,–,–,–,–
O=c1cc(N2CCOCC2)nc2n(Cc3cccc(Cl)c3Cl)c(C3CC3)nn12 [GSK2358994],3%,8%,26%,0%,0%,–,0%,0%,5%,–,0%,0%,–,–,–,–,–,–
O=C(NCCNc1ccnc(Nc2ccc(F)cc2)n1)c1cc2ccccc2s1 [GSK1379874],5%,0%,1%,0%,8%,0%,0%,0%,0%,0%,–,–,–,–,–,–,–,–
CN(C(=O)c1ccc(-c2cc(-c3c[nH]nc3-c3ccccn3)ccn2)cc1)C1CCOCC1 [GW810083],12%,25%,0%,0%,0%,11%,52%,0%,0%,31%,–,–,–,–,–,–,–,–
COCCNC(=O)c1ccc(-c2cc(C(=O)NC3CC3)cc(F)c2C)cc1 [GW868318],3%,16%,16%,3%,15%,33%,6%,12%,11%,24%,–,–,–,–,–,–,–,–
O=C(NCCNc1ccnc(Nc2ccc(F)cc2)n1)Nc1ccccc1F [GSK1379880],0%,0%,1%,0%,9%,0%,0%,0%,20%,0%,–,–,–,–,–,–,–,–
O=C(NOCC1CC1)c1ccc(F)c(F)c1Nc1ccc(I)cc1Cl,0%,0%,3%,0%,0%,0%,12%,0%,0%,0%,–,–,–,–,–,–,–,–
CCc1ccnc(/C=C/c2n[nH]c3cc(Sc4ccccc4C(=O)NC)ccc23)c1,16%,11%,34%,7%,2%,0%,0%,3%,0%,16%,–,–,–,–,–,–,–,–
CCn1cnc2c(N)ncnc21 [GW345098],8%,2%,31%,1%,6%,0%,0%,0%,1%,0%,–,–,–,–,–,–,–,–
NS(=O)(=O)c1cccc(-c2ccc3ncc(N4CCOCC4)nc3c2)c1 [GSK1535721],11%,12%,1%,6%,34%,0%,7%,0%,0%,0%,–,–,–,–,–,–,–,–
Fc1ccc(-c2ncn(CCCN3CCOCC3)c2-c2cccnc2)cc1 [SB-211743],0%,0%,6%,0%,0%,0%,0%,0%,16%,0%,–,–,–,–,–,–,–,–
CCCCCc1nc2c(N)ncnc2n1CCCCC [SKF-97255],0%,0%,25%,0%,0%,0%,10%,0%,9%,0%,–,–,–,–,–,–,–,–
Cc1ccc(NC(=O)c2ccnc(N3CCN(C)CC3)c2)cc1-c1ccc(C(=O)NCC2CC2)cc1 [GW775604],0%,0%,10%,0%,0%,0%,0%,0%,34%,0%,–,–,–,–,–,–,–,–
Cc1cccc(Cn2ccn3c(=O)cc(N4CCOCC4)nc23)c1 [GSK2297542],5%,27%,20%,0%,15%,0%,0%,8%,20%,0%,–,–,–,–,–,–,–,–
Cc1c2ccc(N(C)c3ccnc(Nc4cccc(S(N)(=O)=O)c4)n3)cc2nn1Cc1ccccc1.Cl.Cl [GW787226],0%,0%,9%,66%,76%,0%,9%,0%,3%,0%,–,–,–,–,–,–,–,–
COc1ccc(Nc2nccc(N3CCC(NC(=O)Nc4cccc(C(C)=O)c4)C3)n2)cc1 (stereo not shown) [GSK1379731],0%,1%,0%,0%,0%,0%,79%,0%,0%,2%,–,–,–,–,–,–,–,–
COc1cc2c(cc1OC[C@@H](O)CO)ncc1c3ccc(C#N)cc3[nH]c21,60%,22%,0%,0%,0%,0%,20%,0%,19%,0%,–,–,–,–,–,–,–,–

SMILES,%Inh (CAMKK1),%Inh (CAMKK2),%Inh (CASK),%Inh (CDC2L1),%Inh (CDC2L2),%Inh (CDC2L5; [1]),%Inh (CDK11),%Inh (CDK2),%Inh (CDK3),%Inh (CDK4-cyclinD1; [1]),%Inh (CDC2L5; 1 µM),%Inh (CDK4-cyclinD1; 1 µM),%Inh (CASK; 1 µM),%Inh (CDC2L1; 1 µM),%Inh (CDC2L2; 1 µM),%Inh (CDC2L5; [2]),%Inh (CDK11; 1 µM),%Inh (CDK4-cyclinD1; [2])
Fc1ccc(-c2nn3c(OCC(F)(F)F)cccc3c2-c2ccncc2)cc1 [GW514784],8%,9%,7%,0%,11%,0%,3%,0%,0%,46%,–,–,–,–,–,–,–,–
Cn1ccc2ncnc(Oc3ccc(NC(=O)Nc4ccncc4)c(Cl)c3)c21,0%,2%,0%,0%,0%,25%,0%,0%,0%,0%,–,–,–,–,–,–,–,–
Fc1ccc(-c2ncn(CCCN3CCOCC3)c2-c2ccccn2)cc1 [SB-211742],16%,19%,0%,1%,0%,21%,0%,0%,43%,22%,–,–,–,–,–,–,–,–
Nc1nccc(-c2c(-c3ccc(F)cc3)ncn2C2CCN(CC(F)(F)F)CC2)n1 [SB-236560],13%,88%,0%,0%,0%,43%,17%,0%,11%,49%,–,–,–,–,–,–,–,–
CSc1ccc(-c2cc3ncnc(SCC(=O)O)c3s2)cc1,44%,45%,0%,7%,0%,0%,0%,0%,40%,0%,–,–,–,–,–,–,–,–
Cl.Cl.Cl.Fc1ccc(-c2ncn(C3CCNCC3)c2-c2ccnc(Nc3ccccc3)n2)cc1 [SB-238039],0%,0%,–,–,–,–,–,0%,0%,–,–,–,16% and 0%,99.4% and 98.5%,99.8% and 98.2%,32% and 16%,0% and 2%,0% and 15%
O=C(c1ccc(-c2cc(-c3c[nH]nc3-c3ccccn3)ccn2)cc1)N1CCOCC1 [GW812171],0%,0%,4%,0%,2%,11%,0%,0%,0%,0%,–,–,–,–,–,–,–,–
N#Cc1c(N2CCOCC2)sc(-c2ccn[nH]2)c1-c1ccc(Cl)cc1,0%,0%,0%,0%,11%,0%,7%,0%,5%,31%,–,–,–,–,–,–,–,–
COC(=O)Nc1nc2cc(Oc3ccc(NC(=O)Nc4cc(F)ccc4F)cc3)ccc2[nH]1.Cl [GW701424],0%,4%,0%,0%,6%,0%,0%,0%,0%,20%,–,–,–,–,–,–,–,–
O=C(NCCCN1CCOCC1)c1cccc(Nc2nccc(Nc3ccc(Oc4ccccc4)cc3)n2)c1 [GW663929],0%,7%,7%,10%,26%,0%,15%,0%,0%,6%,–,–,–,–,–,–,–,–
NCC(NC(=O)c1cc(-c2cn[nH]c2)c(-c2ccnc3[nH]ccc23)s1)c1ccccc1.O=C(O)C(F)(F)F.O=C(O)C(F)(F)F (stereo not shown) [GSK1325775],76%,67%,23%,0%,11%,32%,34%,0%,0%,48%,–,–,–,–,–,–,–,–
CCc1nc(-c2cccc(C)c2)c(-c2ccnc(NCc3ccccc3)c2)s1,3%,12%,16%,0%,5%,11%,0%,0%,9%,0%,–,–,–,–,–,–,–,–
O=c1cc(N2CCOCC2)nc2n(Cc3cccc(C(F)(F)F)c3)ccn12 [GSK2297543],3%,0%,9%,0%,18%,0%,3%,0%,0%,0%,–,–,–,–,–,–,–,–
CN1c2ccc(NCc3ccc(F)cc3)cc2-c2c(cnn2C)S1(=O)=O,0%,0%,26%,0%,0%,27%,0%,25%,0%,21%,–,–,–,–,–,–,–,–
Cc1cn2c(=O)cc(N3CCOCC3)nc2n1Cc1cccc(Cl)c1Cl [GSK2334006],30%,32%,20%,0%,6%,0%,11%,17%,25%,0%,–,–,–,–,–,–,–,–
CC(=O)Nc1ccc(COc2ccc(Nc3ccnc4cc(-c5ccccn5)ccc34)cc2)cc1.Cl [GW440148],4%,26%,1%,12%,11%,0%,17%,1%,0%,0%,–,–,–,–,–,–,–,–
Cl.Nc1ncnc2occ(-c3ccc(NC(=O)Nc4cc(C(F)(F)F)ccc4F)cc3)c12 [SB-707548],9%,25%,5%,25%,49%,97.4%,100%,80%,89%,3%,–,–,–,–,–,–,–,–
